This note sets out measurements from PMC7862700, “An all-to-all approach to the identification of sequence-specific readers for epigenetic DNA modifications on cytosine”.

Common to all, as to experiment: DAPPL (digital affinity profiling via proximity ligation, sequencing); 10 mM Tris-HCl pH 7.5, 50 mM NaCl, 1 mM DTT, 4% glycerol, room temperature, 30 min; GST-TFs on glutathione beads, 16-mer random dsDNA library, 0.1% formaldehyde crosslink after washing; high values mean tight binding
One experiment deals with T1, FEV (Homo sapiens, UniProt Q99581 1-238).
T1 sequence: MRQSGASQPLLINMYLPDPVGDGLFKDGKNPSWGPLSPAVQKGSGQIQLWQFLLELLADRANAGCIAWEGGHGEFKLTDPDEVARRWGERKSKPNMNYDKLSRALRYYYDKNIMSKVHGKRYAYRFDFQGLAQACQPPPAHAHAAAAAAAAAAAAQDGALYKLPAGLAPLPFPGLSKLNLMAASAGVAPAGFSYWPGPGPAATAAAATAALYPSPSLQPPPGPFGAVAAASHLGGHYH
Particulars: protein: recombinant; tags: N-terminal GST; dsDNA, one strand shown. The gist of the method:
(§1)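 Binding signal is each hexamer's read frequency for a factor divided by its frequency in the tag-only sample. The factors were GST-fused human transcription factors from yeast, captured on glutathione beads, DNA-barcoded and pooled with that sample. Pools were incubated with 200 nmole of a random double-stranded 16-mer DNA library in Tris/NaCl/DTT/glycerol buffer at room temperature for 30 min, then washed, crosslinked with 0.1% formaldehyde, proximity-ligated with BsaI/T4 ligase (1 h, 37 °C), PCR-amplified and sequenced on an Illumina NextSeq500.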

Another experiment addresses ETV5 (Homo sapiens, UniProt P41161 1-510). The following applies: protein: recombinant; tags: N-terminal GST; dsDNA, one strand shown. The procedure, abridged:
as §1

For a further experiment, the target named is HSF1 (Homo sapiens, UniProt Q00613 1-529). Particulars: protein: recombinant; tags: N-terminal GST; chain copies: 3; dsDNA, one strand shown. The procedure, abridged:
as §1

A further experiment concerns the target T2, SPIC (Homo sapiens, UniProt Q8N5J4 1-248).
T2 sequence: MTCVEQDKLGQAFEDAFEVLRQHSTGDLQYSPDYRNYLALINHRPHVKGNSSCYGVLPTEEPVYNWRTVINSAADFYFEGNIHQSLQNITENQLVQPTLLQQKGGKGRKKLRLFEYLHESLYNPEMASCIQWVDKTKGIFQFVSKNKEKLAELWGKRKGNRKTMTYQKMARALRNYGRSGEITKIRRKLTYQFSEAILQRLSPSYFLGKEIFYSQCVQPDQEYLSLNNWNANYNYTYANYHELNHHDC
Particulars: protein: recombinant; tags: N-terminal GST; dsDNA, one strand shown. The gist of the method: as §1

In another experiment the target is ELF4 (Homo sapiens, UniProt Q99607 1-663). Particulars: protein: recombinant; tags: N-terminal GST; dsDNA, one strand shown. The gist of the method: as §1
ELF4, sequence (Q99607 whole entry): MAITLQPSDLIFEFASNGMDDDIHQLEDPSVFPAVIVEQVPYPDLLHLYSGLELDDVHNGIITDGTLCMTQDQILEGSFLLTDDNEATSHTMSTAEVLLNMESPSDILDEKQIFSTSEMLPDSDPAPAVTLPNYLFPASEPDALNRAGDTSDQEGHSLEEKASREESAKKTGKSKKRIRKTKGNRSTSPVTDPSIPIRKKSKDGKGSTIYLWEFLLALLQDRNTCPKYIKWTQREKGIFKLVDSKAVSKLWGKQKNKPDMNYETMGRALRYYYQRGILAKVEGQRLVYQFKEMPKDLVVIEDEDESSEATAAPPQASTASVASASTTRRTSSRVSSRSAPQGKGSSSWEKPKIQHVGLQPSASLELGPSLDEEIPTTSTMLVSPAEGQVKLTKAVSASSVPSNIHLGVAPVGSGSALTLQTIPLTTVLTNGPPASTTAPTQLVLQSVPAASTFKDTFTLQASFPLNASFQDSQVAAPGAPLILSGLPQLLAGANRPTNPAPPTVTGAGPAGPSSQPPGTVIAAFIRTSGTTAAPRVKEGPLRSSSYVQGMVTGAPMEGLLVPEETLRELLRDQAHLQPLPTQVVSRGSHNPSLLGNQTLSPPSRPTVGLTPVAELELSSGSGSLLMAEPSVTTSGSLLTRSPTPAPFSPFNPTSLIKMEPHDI
In a further experiment the target is T3, ELK4 (Homo sapiens, UniProt P28324-2 1-405).
T3 sequence: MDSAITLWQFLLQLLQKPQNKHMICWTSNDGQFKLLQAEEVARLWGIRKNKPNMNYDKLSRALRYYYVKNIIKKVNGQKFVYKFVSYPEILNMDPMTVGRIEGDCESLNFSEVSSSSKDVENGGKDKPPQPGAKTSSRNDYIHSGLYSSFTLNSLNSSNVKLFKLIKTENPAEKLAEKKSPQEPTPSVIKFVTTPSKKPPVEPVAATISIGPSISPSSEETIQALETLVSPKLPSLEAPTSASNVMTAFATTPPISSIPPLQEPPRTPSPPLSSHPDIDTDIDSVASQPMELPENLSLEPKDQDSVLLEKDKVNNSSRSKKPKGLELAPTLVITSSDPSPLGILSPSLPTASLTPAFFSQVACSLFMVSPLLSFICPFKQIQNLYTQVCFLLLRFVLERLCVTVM
Particulars: protein: recombinant; tags: N-terminal GST; dsDNA, one strand shown. The gist of the method:
as §1

The next experiment has as its target T4, ETV2 (Homo sapiens, UniProt O00321 1-342).
T4 sequence: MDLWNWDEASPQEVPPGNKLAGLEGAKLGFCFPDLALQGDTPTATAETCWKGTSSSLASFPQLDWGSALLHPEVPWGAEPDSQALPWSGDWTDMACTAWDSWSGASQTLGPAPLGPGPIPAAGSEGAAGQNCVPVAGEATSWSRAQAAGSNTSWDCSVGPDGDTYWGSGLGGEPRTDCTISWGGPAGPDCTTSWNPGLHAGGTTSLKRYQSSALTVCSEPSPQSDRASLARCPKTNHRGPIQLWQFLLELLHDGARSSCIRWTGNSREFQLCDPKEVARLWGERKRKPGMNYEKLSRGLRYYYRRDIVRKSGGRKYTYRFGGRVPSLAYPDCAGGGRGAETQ
The following applies: protein: recombinant; tags: N-terminal GST; dsDNA, one strand shown. The procedure, abridged:
as §1

In a further experiment the target is T5, ELF3 (Homo sapiens, UniProt P78545 1-371).
T5 sequence: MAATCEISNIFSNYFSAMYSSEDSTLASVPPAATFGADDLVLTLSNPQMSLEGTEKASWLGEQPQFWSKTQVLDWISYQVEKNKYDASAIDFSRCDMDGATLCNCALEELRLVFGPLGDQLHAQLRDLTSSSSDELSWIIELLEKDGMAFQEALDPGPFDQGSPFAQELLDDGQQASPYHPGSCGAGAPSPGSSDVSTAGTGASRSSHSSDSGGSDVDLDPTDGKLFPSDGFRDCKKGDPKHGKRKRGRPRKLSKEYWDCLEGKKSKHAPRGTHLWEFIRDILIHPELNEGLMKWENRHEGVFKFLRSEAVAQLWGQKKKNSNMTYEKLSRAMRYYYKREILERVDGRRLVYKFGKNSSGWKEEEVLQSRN
The following applies: protein: recombinant; tags: N-terminal GST; dsDNA, one strand shown. The procedure, abridged: as §1

A further experiment deals with CRX (Homo sapiens, UniProt O43186 1-299). The following applies: protein: recombinant; tags: N-terminal GST; dsDNA, one strand shown. The procedure, abridged: as §1
CRX, sequence (O43186 whole entry): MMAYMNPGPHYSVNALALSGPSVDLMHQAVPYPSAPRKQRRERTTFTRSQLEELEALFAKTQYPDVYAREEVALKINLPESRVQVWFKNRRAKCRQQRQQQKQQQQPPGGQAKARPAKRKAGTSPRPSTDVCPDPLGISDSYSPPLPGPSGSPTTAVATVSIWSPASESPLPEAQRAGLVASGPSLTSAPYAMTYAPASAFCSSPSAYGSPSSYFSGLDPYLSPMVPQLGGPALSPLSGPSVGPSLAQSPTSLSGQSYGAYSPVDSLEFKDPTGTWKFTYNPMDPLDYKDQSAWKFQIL
Another experiment concerns the target ETV1 (Homo sapiens, UniProt P50549 1-477). Particulars: protein: recombinant; tags: N-terminal GST; dsDNA, one strand shown. The procedure, abridged: as §1
The next experiment addresses T6, ERF (Homo sapiens, UniProt P50548 1-548).
T6 sequence: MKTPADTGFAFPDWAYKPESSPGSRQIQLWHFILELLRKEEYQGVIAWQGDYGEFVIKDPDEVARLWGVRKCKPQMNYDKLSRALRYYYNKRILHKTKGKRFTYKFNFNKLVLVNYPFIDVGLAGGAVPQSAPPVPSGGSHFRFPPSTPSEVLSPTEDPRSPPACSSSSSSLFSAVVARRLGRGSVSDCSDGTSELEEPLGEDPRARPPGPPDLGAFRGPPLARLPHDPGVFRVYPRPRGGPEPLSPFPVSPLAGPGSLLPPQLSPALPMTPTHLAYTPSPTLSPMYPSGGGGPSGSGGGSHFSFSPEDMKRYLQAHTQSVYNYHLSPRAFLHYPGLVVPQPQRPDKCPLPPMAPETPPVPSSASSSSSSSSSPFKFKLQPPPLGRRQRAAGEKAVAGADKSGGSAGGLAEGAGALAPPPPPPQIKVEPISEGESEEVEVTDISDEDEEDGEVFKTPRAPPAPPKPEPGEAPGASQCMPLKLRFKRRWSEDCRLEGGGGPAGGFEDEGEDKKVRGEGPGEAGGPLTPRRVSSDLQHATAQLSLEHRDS
The following applies: protein: recombinant; tags: N-terminal GST; dsDNA, one strand shown. The gist of the method: as §1

Another experiment deals with T7, ETV3L (Homo sapiens, UniProt Q6ZN32 1-361).
T7 sequence: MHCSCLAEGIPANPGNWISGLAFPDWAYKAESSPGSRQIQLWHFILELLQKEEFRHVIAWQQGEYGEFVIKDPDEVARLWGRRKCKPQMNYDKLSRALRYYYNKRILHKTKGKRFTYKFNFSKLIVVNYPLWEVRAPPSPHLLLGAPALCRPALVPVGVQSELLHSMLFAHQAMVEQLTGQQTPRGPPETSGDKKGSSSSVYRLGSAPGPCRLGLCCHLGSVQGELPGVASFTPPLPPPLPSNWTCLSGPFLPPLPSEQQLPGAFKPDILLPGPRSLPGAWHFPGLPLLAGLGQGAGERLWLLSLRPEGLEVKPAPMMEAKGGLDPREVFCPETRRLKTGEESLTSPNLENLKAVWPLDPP
The following applies: protein: recombinant; tags: N-terminal GST; dsDNA, one strand shown. The procedure, abridged: as §1

The next experiment concerns the target T8, ETS2 (Homo sapiens, UniProt P15036 1-469).
T8 sequence: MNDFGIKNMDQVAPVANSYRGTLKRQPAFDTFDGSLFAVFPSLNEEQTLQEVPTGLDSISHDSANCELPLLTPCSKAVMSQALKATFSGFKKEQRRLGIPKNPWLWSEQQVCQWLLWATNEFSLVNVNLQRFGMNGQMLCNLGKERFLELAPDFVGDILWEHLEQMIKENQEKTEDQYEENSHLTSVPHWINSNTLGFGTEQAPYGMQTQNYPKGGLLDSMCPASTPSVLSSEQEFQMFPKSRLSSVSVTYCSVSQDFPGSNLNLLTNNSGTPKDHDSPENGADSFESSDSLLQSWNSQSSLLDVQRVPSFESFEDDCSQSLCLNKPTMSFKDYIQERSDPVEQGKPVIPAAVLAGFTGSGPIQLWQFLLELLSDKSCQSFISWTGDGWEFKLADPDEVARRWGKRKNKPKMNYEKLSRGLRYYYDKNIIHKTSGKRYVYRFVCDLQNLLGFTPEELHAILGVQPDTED
The following applies: protein: recombinant; tags: N-terminal GST; dsDNA, one strand shown. The gist of the method:
as §1

The target of a further experiment is T9, SPDEF (Homo sapiens, UniProt O95238 1-335).
T9 sequence: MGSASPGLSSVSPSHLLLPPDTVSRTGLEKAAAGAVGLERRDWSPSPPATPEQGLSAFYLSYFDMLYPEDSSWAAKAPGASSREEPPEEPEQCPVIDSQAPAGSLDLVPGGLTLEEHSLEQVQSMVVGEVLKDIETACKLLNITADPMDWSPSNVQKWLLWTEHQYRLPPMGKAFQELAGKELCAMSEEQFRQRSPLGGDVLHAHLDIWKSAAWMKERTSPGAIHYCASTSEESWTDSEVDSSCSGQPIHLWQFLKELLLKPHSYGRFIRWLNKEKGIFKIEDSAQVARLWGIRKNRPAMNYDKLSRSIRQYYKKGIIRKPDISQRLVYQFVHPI
The following applies: protein: recombinant; tags: N-terminal GST; dsDNA, one strand shown. The procedure, abridged:
as §1

In another experiment the target is T10, ETV7 (Homo sapiens, UniProt Q9Y603 1-341).
T10 sequence: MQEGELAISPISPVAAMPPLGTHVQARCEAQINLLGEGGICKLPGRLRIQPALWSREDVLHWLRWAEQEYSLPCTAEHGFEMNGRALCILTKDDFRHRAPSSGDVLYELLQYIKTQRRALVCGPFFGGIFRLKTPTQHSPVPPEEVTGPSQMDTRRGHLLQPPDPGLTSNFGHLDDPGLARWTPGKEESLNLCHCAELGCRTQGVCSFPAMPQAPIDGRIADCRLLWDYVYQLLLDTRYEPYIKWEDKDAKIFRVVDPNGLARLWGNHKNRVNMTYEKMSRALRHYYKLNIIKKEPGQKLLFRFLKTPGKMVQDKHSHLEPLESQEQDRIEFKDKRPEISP
Particulars: protein: recombinant; tags: N-terminal GST; dsDNA, one strand shown. The gist of the method:
as §1

A further experiment concerns the target T11, ELF5 (Homo sapiens, UniProt Q9UKW6-2 1-255).
T11 sequence: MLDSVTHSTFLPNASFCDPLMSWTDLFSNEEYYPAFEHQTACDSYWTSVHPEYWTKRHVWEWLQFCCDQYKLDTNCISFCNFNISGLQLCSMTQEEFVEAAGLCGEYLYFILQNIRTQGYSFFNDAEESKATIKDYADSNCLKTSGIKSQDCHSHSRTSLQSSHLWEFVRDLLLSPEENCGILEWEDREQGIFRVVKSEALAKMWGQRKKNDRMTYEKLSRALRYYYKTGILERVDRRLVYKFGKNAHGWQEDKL
The following applies: protein: recombinant; tags: N-terminal GST; dsDNA, one strand shown. The procedure, abridged:
as §1

The target of a further experiment is T12, ETV3 (Homo sapiens, UniProt P41162-2 1-143).
T12 sequence: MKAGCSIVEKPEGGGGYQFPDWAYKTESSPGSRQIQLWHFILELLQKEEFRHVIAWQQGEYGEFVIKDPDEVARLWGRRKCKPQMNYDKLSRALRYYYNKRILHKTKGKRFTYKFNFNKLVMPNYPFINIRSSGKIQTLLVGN
Particulars: protein: recombinant; tags: N-terminal GST; dsDNA, one strand shown. The gist of the method: as §1

The next experiment addresses ETV6 (Homo sapiens, UniProt P41212 1-452). The following applies: protein: recombinant; tags: N-terminal GST; dsDNA, one strand shown. The procedure, abridged: as §1

ETV5, sequence (P41161 whole entry): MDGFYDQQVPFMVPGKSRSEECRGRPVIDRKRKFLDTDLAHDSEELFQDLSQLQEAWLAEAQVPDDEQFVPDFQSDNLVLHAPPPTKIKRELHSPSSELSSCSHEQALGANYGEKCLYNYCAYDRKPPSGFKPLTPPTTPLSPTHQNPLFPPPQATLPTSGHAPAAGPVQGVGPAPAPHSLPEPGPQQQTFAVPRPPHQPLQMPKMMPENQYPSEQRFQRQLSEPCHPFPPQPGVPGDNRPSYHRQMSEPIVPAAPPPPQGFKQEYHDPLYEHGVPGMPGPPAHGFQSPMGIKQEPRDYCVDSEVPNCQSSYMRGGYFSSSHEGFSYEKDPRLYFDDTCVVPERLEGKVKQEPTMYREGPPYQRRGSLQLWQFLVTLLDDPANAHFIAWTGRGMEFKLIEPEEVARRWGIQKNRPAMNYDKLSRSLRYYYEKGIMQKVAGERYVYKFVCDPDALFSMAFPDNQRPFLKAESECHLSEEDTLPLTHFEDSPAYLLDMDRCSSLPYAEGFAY
HSF1, sequence (Q00613 whole entry): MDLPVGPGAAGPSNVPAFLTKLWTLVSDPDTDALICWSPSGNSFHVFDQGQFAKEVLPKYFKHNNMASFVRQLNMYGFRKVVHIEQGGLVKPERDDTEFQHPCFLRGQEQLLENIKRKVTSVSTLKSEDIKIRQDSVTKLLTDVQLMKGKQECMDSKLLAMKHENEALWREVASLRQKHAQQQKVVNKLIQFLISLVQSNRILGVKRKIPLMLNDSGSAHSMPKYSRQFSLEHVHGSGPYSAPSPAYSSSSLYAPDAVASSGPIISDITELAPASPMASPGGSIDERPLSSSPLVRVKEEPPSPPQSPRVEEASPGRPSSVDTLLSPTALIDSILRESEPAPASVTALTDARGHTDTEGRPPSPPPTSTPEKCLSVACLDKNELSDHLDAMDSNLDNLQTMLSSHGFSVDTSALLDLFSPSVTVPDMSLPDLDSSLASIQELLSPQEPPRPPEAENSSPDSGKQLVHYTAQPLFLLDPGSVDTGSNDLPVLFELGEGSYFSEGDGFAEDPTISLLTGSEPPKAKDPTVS
ETV6, sequence (P41212 whole entry): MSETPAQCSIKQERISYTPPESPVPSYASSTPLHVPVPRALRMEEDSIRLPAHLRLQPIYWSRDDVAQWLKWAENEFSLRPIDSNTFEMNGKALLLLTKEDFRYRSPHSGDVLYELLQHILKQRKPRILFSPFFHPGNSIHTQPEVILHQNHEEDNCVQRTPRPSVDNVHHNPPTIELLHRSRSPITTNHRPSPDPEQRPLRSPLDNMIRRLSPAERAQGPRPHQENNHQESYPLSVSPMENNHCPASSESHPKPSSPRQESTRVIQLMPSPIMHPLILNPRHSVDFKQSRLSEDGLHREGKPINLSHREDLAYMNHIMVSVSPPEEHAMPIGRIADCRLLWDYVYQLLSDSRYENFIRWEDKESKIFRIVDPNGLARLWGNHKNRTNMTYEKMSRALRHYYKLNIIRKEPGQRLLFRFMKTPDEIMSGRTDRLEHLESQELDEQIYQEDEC
ETV1, sequence (P50549 whole entry): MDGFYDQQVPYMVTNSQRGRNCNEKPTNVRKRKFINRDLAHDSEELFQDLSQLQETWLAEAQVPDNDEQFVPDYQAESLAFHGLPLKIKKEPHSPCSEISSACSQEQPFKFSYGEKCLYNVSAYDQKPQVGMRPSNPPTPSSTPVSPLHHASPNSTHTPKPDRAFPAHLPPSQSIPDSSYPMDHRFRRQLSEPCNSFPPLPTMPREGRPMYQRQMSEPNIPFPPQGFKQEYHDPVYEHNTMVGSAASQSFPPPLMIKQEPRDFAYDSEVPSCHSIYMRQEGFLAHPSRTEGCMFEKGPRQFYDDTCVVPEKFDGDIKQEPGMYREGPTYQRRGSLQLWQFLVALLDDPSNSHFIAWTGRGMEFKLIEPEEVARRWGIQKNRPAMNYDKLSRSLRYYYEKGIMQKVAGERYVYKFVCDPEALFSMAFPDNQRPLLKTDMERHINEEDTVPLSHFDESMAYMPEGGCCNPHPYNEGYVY

For the sequence TACCTA, the binding signal is 1.2 fold enrichment (6-mer frequency, TF over GST control) with FEV; 1.31 fold enrichment (6-mer frequency, TF over GST control) with ETV5; 1.28 fold enrichment (6-mer frequency, TF over GST control) with HSF1; 1.19 fold enrichment (6-mer frequency, TF over GST control) in the experiment with SPIC; 1.3 fold enrichment (6-mer frequency, TF over GST control) with ELF4; 1.35 fold enrichment (6-mer frequency, TF over GST control) with ELK4. Moreover, the binding signal was 1.21 fold enrichment (6-mer frequency, TF over GST control) with ETV2; 1.3 fold enrichment (6-mer frequency, TF over GST control) with ELF3; 1.55 fold enrichment (6-mer frequency, TF over GST control) with CRX; 1.34 fold enrichment (6-mer frequency, TF over GST control) in the experiment with ETV1; 1.25 fold enrichment (6-mer frequency, TF over GST control) with ERF; 1.28 fold enrichment (6-mer frequency, TF over GST control) with ETV3L. Besides, the binding signal with ETS2 is 1.31 fold enrichment (6-mer frequency, TF over GST control); with SPDEF, 1.19 fold enrichment (6-mer frequency, TF over GST control); in the experiment with ETV7 it was 1.27 fold enrichment (6-mer frequency, TF over GST control); in the experiment with ELF5, 1.23 fold enrichment (6-mer frequency, TF over GST control); with ETV3, 1.2 fold enrichment (6-mer frequency, TF over GST control); in the experiment with ETV6, 1.29 fold enrichment (6-mer frequency, TF over GST control).
